Assay outcomes (PubChem)
CYP2C19 inh – human CYP2C19 inhibition | P33261 | CYP2C19 Supersomes, luciferin-H EGE luminescence, 30 min | inhibition, % at 5 µM | actives 21% (n = 96,000);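 active = CYP2C19 inhibition above a set limit at 5 µM in the primary screen, cut at about 50% in these data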
Target sequence (P33261 whole entry, looked up): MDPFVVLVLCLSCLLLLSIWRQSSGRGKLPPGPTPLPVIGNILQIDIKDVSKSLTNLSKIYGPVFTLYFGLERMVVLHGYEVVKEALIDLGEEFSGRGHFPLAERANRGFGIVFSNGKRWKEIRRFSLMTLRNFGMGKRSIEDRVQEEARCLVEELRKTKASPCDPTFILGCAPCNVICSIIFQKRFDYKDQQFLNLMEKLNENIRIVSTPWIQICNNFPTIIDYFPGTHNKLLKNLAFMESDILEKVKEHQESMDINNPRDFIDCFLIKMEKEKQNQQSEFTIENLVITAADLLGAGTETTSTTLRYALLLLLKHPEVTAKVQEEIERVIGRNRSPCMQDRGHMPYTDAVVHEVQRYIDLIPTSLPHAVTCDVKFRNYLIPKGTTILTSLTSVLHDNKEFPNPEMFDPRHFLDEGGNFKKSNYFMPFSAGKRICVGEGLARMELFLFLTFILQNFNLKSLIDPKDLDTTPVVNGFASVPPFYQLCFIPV
CYP2C9 inh – human CYP2C9 inhibition; inhibition, % at 5 µM; P11712; CYP2C9 Supersomes, luciferin-H conversion, luminescence; actives 20% (n = 96,000);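 active = blocking of liver enzyme CYP2C9 beyond about 50% at 5 µM, limit read from the data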
CYP2C19 act – cytochrome P450 2C19 (human) activation | activation factor at 5 µM | recombinant CYP2C19, luciferin-H EGE luminescence; hits give high values; 0 = fully inhibited enzyme, 1 = untreated enzyme | P33261 | 96,000 tested, under 10 active;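 active = activation factor of at least 2 at 5 µM in the primary screen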
sEH act – increases human soluble epoxide hydrolase activity | activation, % at 2 µM | P34913 | AID 717 | purified human sEH enzymatic activity, activator screen | actives 0.04% (n = 91,000); in the data active = activation above about 37%
sEH inh – soluble epoxide hydrolase (human) inhibition; AID 707; inhibition, % at 2 µM; P34913; actives 0.34% (n = 91,000); recombinant human sEH enzymatic activity assay; in the data active = inhibition above about 80%
CYP2C9 act – increases human cytochrome P450 2C9 activity | recombinant CYP2C9, luciferin-H conversion, luminescence; hits give high values; factor 1 = untreated enzyme, 0 = blocked | activation factor at 5 µM | actives 1.4% (n = 96,000);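 active = activation factor of 2 or more for CYP2C9 at a 5 µM dose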
Large screens that a line does not name were inactive. Compounds with a hit are over-represented: about 27% of the library has one in this group of screens.

OCCN(Cc1ccccc1)CC1CC2C=CC1C2 (stereo not given)	none
O=C(NCc1ccccc1)C1CCCN1S(=O)(=O)c1cccc2cccnc12 (stereo not given)	none
O=C(Nc1ccncc1)c1cc(F)cc(F)c1	CYP2C19 inh 86.2
Cc1ccccc1OCC(=O)Nc1ccc2c(c1)OCO2	CYP2C19 inh 66.3
O=C(NC1CCCCCC1)c1ccc(N2CCCC2=O)cc1	none (no result: sEH act, sEH inh)
CCOC(=O)C1=C(CN2CCN(c3ccc(F)cc3)CC2)NC(=O)NC1c1cccs1 (stereo not given)	CYP2C19 inh 88.4, CYP2C9 inh 91.1
CCOC(=O)c1cnn(-c2ccccc2)c1NC(=O)c1ccccc1C	none
N#CC1=C(SCc2ccccc2)NC(=O)CC1c1cccc(O)c1 (stereo not given)	CYP2C19 inh 78, CYP2C9 inh 62 (no result: sEH act, sEH inh)
CCN(CC)C(=O)/C(=C\c1ccc(Br)cc1)NC(=O)c1ccccc1OC	CYP2C9 inh 73.3
CC(=O)c1cccc(NC(=O)COc2ccccc2)c1	CYP2C19 inh 74, CYP2C9 inh 57
COc1ccc(N(Cc2cc(=O)[nH]c3ccccc23)C(=O)c2ccco2)cc1	CYP2C9 inh 62.7
COc1cc(NS(=O)(=O)c2ccc(Br)s2)cc(OC)c1	CYP2C19 inh 100.0, CYP2C9 inh 96.4
CC1CCN(Cc2nc3c(c(=O)n(C)c(=O)n3C)n2CCCc2ccccc2)CC1	none
COCCn1c(SCC(=O)c2ccc3c(c2)OCCO3)nnc1-c1ccco1	CYP2C19 inh 65
CCOc1ccccc1OCC(=O)NN1Cc2ccccc2C1=N	none
O=C(c1ccco1)N(Cc1cc2ccccc2[nH]c1=O)C1CCCCC1	CYP2C9 inh 54
CCn1nccc1C(=O)Nc1cc(Cl)cc(Cl)c1	none (no result: CYP2C19 inh, CYP2C9 inh, CYP2C19 act, CYP2C9 act)
O=S(=O)(Nc1ccc2c(c1)OCO2)c1ccccc1	CYP2C19 inh 100.3, CYP2C9 inh 88.5
O=C(CCn1cccc1)Nc1cc(F)ccc1F	none
Cc1ccc(SCc2[nH]nc3c2C(C(C)C)C(C#N)=C(N)O3)cc1 (stereo not given)	CYP2C9 inh 52
Cc1cc(/C=N/n2cnnc2)c(C)n1-c1ccccc1	CYP2C19 inh 100.0, CYP2C9 inh 72.6
C=C1N(c2ccc(Cl)cc2)C(=O)OC1(C)C	CYP2C19 inh 58.4
O=C(Nc1ccc(Cl)cc1)N1CCCN(Cc2ccccc2F)C1	none
Cc1ccc(C(O)c2nc3ccccc3n2C(C)C)cc1 (stereo not given)	CYP2C19 inh 92.2
Cc1cc(C)nc(NS(=O)(=O)c2ccc(NC(=O)c3ccc(S(=O)(=O)N4CCOCC4)cc3)cc2)n1	none
Cc1ccc2c(c1)c1c3n2CCCNC3CCC1 (stereo not given)	none
COc1cc(CNCc2ccccn2)ccc1OCc1c(Cl)cccc1Cl	CYP2C19 inh 68.7
CNC(=O)c1cc(Nc2nnc(C)c3ccccc23)ccc1OC	none
N#Cc1c(N)n(CCNC(=O)c2ccc(Cl)cc2)c2nc3ccccc3nc12	none
c1ccc(-c2ccccc2-c2nc(-c3ccncc3)no2)cc1	CYP2C19 inh 91, CYP2C9 inh 74
CCn1c(O)c(/C=N/n2cnnc2)sc1=S	CYP2C19 inh 62.3, CYP2C9 inh 53.8
COc1cc2c(cc1OC)C(c1ccccc1)N(C(=O)c1ccco1)CC2 (stereo not given)	CYP2C19 inh 94, CYP2C9 inh 82
COc1cc(C)c(N)cc1C(C)C	CYP2C19 inh 88.4, CYP2C9 inh 56.8
O=C(CSC(=S)N1CCOCC1)N1N=CCC1c1ccccc1 (stereo not given)	none
COc1ccccc1C(O)Cc1nc2ccccc2n1C (stereo not given)	CYP2C19 inh 95.0
Cn1nnc2cc(C(=O)N3CCC(c4ccccc4)C3)ccc21 (stereo not given)	CYP2C19 inh 80
CCC/S(CC1CC1(Cl)Cl)=N\S(=O)(=O)c1ccc(C)cc1 (stereo not given)	none
